Pf growth 96h = inhibits malaria parasite growth, 96 h | P. falciparum luciferase reporter growth, 96 h | Potency, µM (top dose mostly 28.7 µM), without a hit: at the top dose activity change, negative = inhibition, usual class: inhibitors | 6.9% of 320,000 active; further: on the % scale 0 is the no-effect control and ±100 the full control effect
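Plates of compound plus infected erythrocytes (2% hematocrit, 0.05% parasitemia final) incubate 96 hours, 37 C, 5% CO2. Detection reagent added; reduced luminescence from the parasites' luciferase reporter flags inhibition.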
Vaccinia mCherry = inhibitors of vaccinia virus infection (mCherry reporter signal); Potency, µM (series often up to 36.5 µM), without a hit: at the highest dose activity change, negative = inhibition, usual class: inhibitors; 0.63% of 310,000 active; Vaccinia virus mCherry reporter infection, fluorescence; AID 720579; calls by dose curve; tested in A549 cells; further: on the % scale 0 is the no-effect control and ±100 the full control effect; nearly all actives have a fitted effect of over 35% in size
Vaccinia Venus = inhibitors of vaccinia virus (Venus reporter); AID 720580; Potency, µM (series often up to 36.5 µM), for the others: at the highest dose activity change, negative = inhibition, hits mostly inhibitors; Vaccinia virus Venus reporter expression, fluorescence; 0.46% of 330,000 active; calls by dose curve; tested in A549 cells; further: on the % scale 0 is the no-effect control and ±100 the full control effect; nearly all actives have a fitted effect of over 30% in size
NS1 inh = blocks influenza NS1 protein function. Potency, µM (doses to about 46.1 µM), inactives show at the highest dose activity, positive = more growth. 0.4% of 270,000 active; calls by dose curve; further: actives are rising curves; nearly all actives have a fitted effect of over 50% in size
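Growth recovery, yeast-based: influenza A NS1 expressed in S. cerevisiae causes slow growth, and suppressors are detected by OD600. The parent strain without NS1 is used as positive control.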
HCV inhibitor = HCV inhibition; Huh7.5.1 HCVcc-Cre infection, luciferase reporter, 44 h; AID 651820; 3.4% of 340,000 active; Potency, µM (titrated, usually from 41.8 µM), without a hit: top-dose activity change, negative = inhibition, hits mostly inhibitors; further: on the % scale 0 is the no-effect control and ±100 the full control effect
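After 44 h co-culture of compound, cells and HCVcc-Cre (~0.5 moi), substrate is added for 15 min at room temperature and luciferase measured over 15 sec. Cells were seeded at 1,000/well and pre-cultured 4 h.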
Pf growth 48h = P. falciparum growth inhibition at 48 hours (one generation); 5.9% of 310,000 active; P. falciparum luciferase growth in erythrocytes, 48 h; Potency, µM (series often up to 28.7 µM), for inactives: at the top dose activity change, negative = inhibition, usual class: inhibitors; further: on the % scale 0 is the no-effect control and ±100 the full control effect
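In quantitative HTS format, infected erythrocytes bearing luciferase-reporter parasites were treated for a single generation at 37 C. Luminescence after adding detection reagent served as the growth measure.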
* marks the source's active call; other numbers are inactive results; i = inactive; u = inconclusive; x = no result given; [ ] = dose if it differs, or a comment. Only some compounds are listed: those with a hit (about 11% of all), similar ones and a draw of the others. Unless noted, the call rests on the fitted dose curve; in most records, active means well fitted inhibition curve with a large enough effect; inconclusive means small, poorly fitted or top-dose-only effect, or another doubt; inactive means no such curve, though single readings can be large or run the other way. Potency means the concentration at half of the fitted maximal effect.

SMILES | Pf growth 96h | Vaccinia mCherry | Vaccinia Venus | NS1 inh | HCV inhibitor | Pf growth 48h
CCC(=O)c1ccc(OCC(=O)N2CCN(S(=O)(=O)c3ccc(Cl)s3)CC2)cc1 | 10.4µM* | x | x | x | u | u
CC1C(C#N)=C(N)OC2=C1C(=O)CC(C)(C)C2 (configuration not stated) | 13.1µM* | x | x | -2.0% | -0.9% | x
COc1cc(CNc2ccc(NC(C)=O)cc2)ccc1OCc1ccccc1C | -2.5% | x | x | -5.0% | -11.9% | 30.3%
CCn1cc(S(=O)(=O)CC(=O)Nc2ccc(C)cc2)c2ccccc21 | 2.62µM* | x | x | -4.8% | -15.6% | 5.6%
Cc1cc(C)nc(SC(C)C(=O)O)n1 (configuration not stated) | -5.3% | -10.1% | -3.2% | u | 21.0% | 47.9%
CCC1CCCCN1S(=O)(=O)c1ccc(C(=O)Nc2nnc(-c3ccccc3Cl)o2)cc1 (configuration not stated) | u | u | -26.4% | -7.4% | u | u
COC(=O)CNC(=O)C1CCN(S(=O)(=O)c2cccc3nsnc23)CC1 | 13.1µM* | i | -11.6% | 11.0% | u | 16.6%
CCOC(=O)c1c(C)nc2c(c(SC)nn2-c2ccccc2)c1N | u | x | -8.6% | -0.1% | 10µM* | u
CC(CCc1ccccc1)NC(=O)c1ccc(NC(=O)c2cccc(Br)c2)cc1 (configuration not stated) | 9.28µM* | -1.7% | -13.7% | -0.6% | u | 14.7µM*
CC(=O)Nc1ccc(-c2cn3ccsc3n2)cc1 | 10.4µM* | -24.2% | -2.8% | -14.8% | 6.5% | 229.5%
NNC(=O)CN1C(CN2CCOCC2)=Nc2ccc(Br)cc2C1c1ccccc1 (configuration not stated) | 13.1µM* | u | -7.2% | 6.5% | 17.8% | u
COc1ccc2c(c1)c(C(C)=O)c(C)n2CCc1ccc(OC)c(OC)c1 | 3.6% | x | x | -5.9% | u | -1.6%
CCOC(=O)N1CCC(n2c(SCC(=O)NCc3ccccc3)nc3ccccc3c2=O)CC1 | u | x | x | -35.5% | u | u
COc1ccc(-c2sc3cc(OC)c(OC)cc3c2C#CC(C)(C)O)cc1 | u | -9.2% | -26.6% | x | 1.41µM* | u
Cc1ccc(N(C(=O)c2csnn2)C(C(=O)NC2CCCCC2)c2ccccn2)c(C)c1 (configuration not stated) | 9.1% | i | 2.1% | 10.2% | -5.8% | -7.6%
O=C(NCc1cccnc1)C(=O)NCC1OCCN1S(=O)(=O)c1cc(F)ccc1F (configuration not stated) | -14.9% | i | 16.8% | -65.2% | 10.1% | 43.2%
Cc1cc(C)c(C#N)c(SCC(=O)Nc2ccc(S(=O)(=O)Nc3onc(C)c3C)cc2)n1 | u | i | -6.7% | -22.8% | 0.5% | -13.3%
CCn1c2ccccc2c2cc(CNCc3ccc(OC)cc3OC)ccc21 | -1.3% | x | x | -5.6% | 12.6µM* | u
COc1ccc(C)cc1S(=O)(=O)N(C)CC(=O)NC1CC1 | u | -0.6% | -12.1% | 2.0% | 22.4% | x
COC(=O)c1[nH]c2ccc(Cl)cc2c1NC(=O)CN1CCc2cc(OC)c(OC)cc2C1 | x | x | -5.0% | 7.5% | u | u
O=C(COc1ccc(S(=O)(=O)Nc2ccccc2)cc1)NCc1cccnc1 | u | i | -8.0% | -3.9% | 7.9% | -0.2%
N#CC1=C(N)Oc2cc(O)ccc2C1c1ccccc1 (configuration not stated) | x | x | x | -3.4% | 0.1% | 0.7%
COCC(C)NC(=O)C1CC(=O)N(c2ccc(C)cc2)C1 (configuration not stated) | u | x | x | 0.6% | 21.9% | 10.8%
COc1ccc2[nH]cc(CCNC(=O)Cc3ccc(Cl)cc3)c2c1 | -3.8% | u | -17.6% | -4.2% | u | -18.4%[0.00184 µM]
O=C(Nc1nn[nH]n1)c1cc(-c2ccc(Cl)c(Cl)c2Cl)nc2ccccc12 | 2.33µM* | x | x | 15.2% | 4.5% | -3.6%
SMILES | Pf growth 96h | Vaccinia mCherry | Vaccinia Venus | NS1 inh | HCV inhibitor | Pf growth 48h
CCOC(=O)c1cc(-c2ccc(F)cc2)n(CC(=O)NC2CCCCCC2)c1C | x | u | -28.1% | x | x | x
Cc1ccc(S(=O)(=O)N2CCCCC2)cc1NC(=O)Cn1ccsc1=N | 3.4% | -10.5% | -19.4% | 2.6% | 4.7% | -11.1%
CCOC(=O)c1nc(C(=O)NCc2ccc(C)cc2)nc2ccccc12 | x | i | -10.4% | x | 22.8% | x
Cc1cc(C)c(NC(=O)C2CCN(c3cnccn3)CC2)c(C)c1 | 13.1µM* | x | x | -0.5% | 13.2% | 5.6%
COc1ccc(N2CCN(C(=O)CCCn3c(=O)[nH]c4ccsc4c3=O)CC2)cc1 | 7.38µM* | i | -16.3% | 3.0% | 5.4% | x
NC(=O)CSc1nnc(-c2ccc3c(c2)OCO3)o1 | 175.1% | -1.4% | -0.2% | x | 10.3% | 424.6%
O=C1Nc2ccccc2/C1=N\N=C\C1=C(N2CCOCC2)C(=C\c2ccccc2)/CC1 | 2.94µM* | x | x | -7.7% | x | u
COc1ccc(C(=O)O)c(O)c1 | x | -5.7% | -0.3% | x | 0.3% | x
CN1CCN(c2ccccc2NC(=O)c2cc3c(s2)-c2ccccc2OC3)CC1 | u | x | x | -4.1% | -10.9% | 10.4µM*
COC(=O)c1cn(NC(=O)c2cnccn2)c(=O)c2ccccc12 | -10.5% | u | -21.7% | -139.9% | u | 9.28µM*
COC(=O)[C@@H]1[C@@H](C(=O)OC)C2(c3ccccc3-c3ccccc32)N(c2ccc(Cl)cc2)N1C#N | u | u | u | 17.2% | 1.78µM* | u
CC(C)(C)c1ccc(C(=O)Nc2ccc(S(=O)(=O)Nc3cnc4ccccc4n3)cc2)cc1 | 9.4% | -6.3% | -2.1% | 5.8% | 14.4% | 13.1µM*
CCOC(=O)NC(=O)C(=CNc1cccc(C)c1)C(=O)NC(=O)OCC | u | i | 1.2% | -8.3% | -13.9% | 3.1%
CCOC(=O)c1c(C(=O)OCC)c(C)n(CCc2ccc(OC)c(OC)c2)c1C | 9.28µM* | -11.9% | -20.2% | -3.8% | -24.8% | u
CCN(CC1CCCN(CCc2cccc(F)c2)C1)C(=O)c1cc(C)oc1C (configuration not stated) | 5.22µM* | x | x | 12.8% | u | u
COc1cc(OC)cc(C(=O)N2CCN(C(=O)COc3ccc4ccccc4c3)CC2)c1 | x | 17.3% | 29.6% | -13.7% | -20.7% | -3.6%
CCc1ccc(S(=O)(=O)N2c3ccc(C)cc3C3CN(C)CCC32)cc1 (configuration not stated) | u | -9.2% | -22.1% | x | u | 10.4µM*
CC1CCCN(C(=O)Cn2nnc(-c3ccc(N(C)C)cc3)n2)C1 (configuration not stated) | u | x | x | 6.7% | -2.2% | u
Cc1ccccc1-c1cc(C(=O)NCc2cccs2)nn1CC1CC(c2cccc([N+](=O)[O-])c2)=NO1 (configuration not stated) | 2.08µM* | -3.9% | u | x | -29.2% | 3.29µM*

High-throughput results: PubChem BioAssay, National Center for Advancing Translational Sciences (NCATS)
